Screening results from PubChem BioAssay.
KB-V1 cytotox – KB-V1 MDR subline cytotoxicity | 400,000 tested, 3.4% active | Potency, µM (top dose mostly 46.1 µM), actives largely listed as cytotoxic | AID 1347076 | KB-V1 MDR cells viability, CellTiter-Glo, 72 h; further: on the % scale 0 is the no-effect control and ±100 the full control effect; nearly all actives have a fitted effect of over 60% in size
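Readout: CellTiter-Glo luminescence, 10 min after addition. Cells: KB-V1 MDR subline, 72 h at 37 degrees C with compound. Analysis: corrected, normalized data fitted to concentration-effect curves.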
HT1080 IDH1KD tx – toxicity to HT-1080 IDH1 knockdown cells (counter line) | Potency, µM (titrated, usually from 46.1 µM), for the others: at the highest dose activity, negative = toxicity, most hits filed as cytotoxic | HT-1080 IDH1 knockdown viability, ATP luminescence, 48 h | 360,000 tested, 2% active;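 further: 0% = DMSO wells and -100% = cell-free medium wells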
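In this qHTS, HT-1080 cells depleted of IDH1 are exposed for 48 h at 37 °C to compound titrations. Toxicity is scored from CellTiter-Glo luminescence, with DMSO as full viability and medium alone as none.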
TGFb inhibitor – blocks TGF-b signaling. 410,000 tested, 1.2% active. Potency, µM (highest dose often 46.1 µM), for the others: at the highest dose activity, negative = inhibition, hits mostly inhibitors. HepG2 CAGA-GFP TGF-b/SMAD3 reporter, GFP fluorescence, 18 h; TGF-beta stimulated, 500 pg/mL final; further: on the % scale 0 is the no-effect control and ±100 the full control effect; nearly all actives have a fitted effect of over 65% in size
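Per well, imaged GFP fluorescence of HEPG2 CAGA-GFP cells gives the signal; cells get compound, then TGF-beta (500 pg/mL final), 18 h at 37 degrees C; %Activity versus -TGF-beta and +DMSO controls.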
KB-3-1 tox – KB-3-1 parental cell cytotoxicity; 400,000 tested, 1.4% active; AID 1347075; KB-3-1 viability, CellTiter-Glo ATP luminescence, 72 h; Potency, µM (top dose mostly 46.1 µM), actives largely listed as cytotoxic; further: on the % scale 0 is the no-effect control and ±100 the full control effect; nearly all actives have a fitted effect of over 60% in size
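KB-3-1 cells, DMEM (no phenol red) + 10% FBS; compound by pin transfer, 72 h, 37 °C. Readout: CellTiter-Glo luminescence after 10 min. Data normalized, curve-fitted.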
HT1080NT lethal – kills 2HG-producing HT-1080-NT fibrosarcoma cells | AID 686970 | Potency, µM (top dose mostly 46.1 µM), for inactives: top-dose activity, negative = less viability, most hits filed as cytotoxic | 360,000 tested, 1.6% active | HT-1080-NT fibrosarcoma viability, CellTiter-Glo ATP luminescence, 48 h;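 further: NT is the 2HG producing partner of a matched IDH1 knockdown line; 0% = DMSO-treated cells and -100% = media-only wells without cells; nearly all actives have a fitted effect of over 55% in size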
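Toxicity toward the 2HG-producing NT line was scored as %Activity, normalised to DMSO and no-cell wells, from CellTiter-Glo luminescence after 48 hours' treatment.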
HepG2 viability – HepG2 cytotoxicity, counter-screen for TGF-b inhibitors; 410,000 tested, 0.76% active; HepG2 CAGA-GFP viability, ATP luminescence, 18 h; AID 588856; Potency, µM (highest dose often 46.1 µM), inactives show top-dose activity change, negative = cytotoxicity, hits mostly cytotoxic
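HepG2 CAGA-GFP cells (1000/well, DMEM with 1% FBS) received compound, then TGF-beta at 500 pg/mL final, and were incubated 18 hours at 37 degrees C. Viability was read by CellTiter-Glo luminescence. Media-only wells were set as complete cell-killing and DMSO as no toxicity.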
Active calls of the source: *; [ ] = another dose, or the depositor's remark. Most compounds without a hit are left out; they make up all but 6.6% or so of the library. The call rests on the fitted dose curve; in most records, active means well fitted curve in the direction sought with a large enough effect; inconclusive means small, poorly fitted or top-dose-only effect, or another doubt; inactive means no such curve, though single readings can be large; an effect the other way counts as inactive or inconclusive. Potency means the concentration at half of the fitted maximal effect.

What do the screens show for `COC(=O)N1CCc2c(sc(NC(=O)C3=COCCO3)c2C#N)C1`?
KB-V1 cytotox: inconclusive; HT1080 IDH1KD tx: 3.7µM*; TGFb inhibitor: 3%; KB-3-1 tox: 2.3µM*; HT1080NT lethal: 4.6µM*; HepG2 viability: -11%

How did Cc1ccc(CNCC(O)(c2ccccc2)c2ccc(F)cc2)cc1 (centres undefined) do in these assays?
KB-V1 cytotox: 18µM*; HT1080 IDH1KD tx: -5%; TGFb inhibitor: 3%; KB-3-1 tox: inactive; HT1080NT lethal: -3%; HepG2 viability: -35%

Results for O=[N+]([O-])c1cc2ccccc2c(O)c1O ?
KB-V1 cytotox: inconclusive; HT1080 IDH1KD tx: -1%; TGFb inhibitor: 12%; KB-3-1 tox: inactive; HT1080NT lethal: -4%; HepG2 viability: 4%

Results for CC(C)CC(=O)NC(=S)Nc1cc(C(F)(F)F)ccc1N1CCOCC1 ?
KB-V1 cytotox: 18µM*; HT1080 IDH1KD tx: -12%; TGFb inhibitor: -8%; KB-3-1 tox: inactive; HT1080NT lethal: 3%; HepG2 viability: -13%

What do the screens show for `COC(=O)c1ccc2nc(-c3ccco3)c(Cc3ccccc3)n2c1`?
KB-V1 cytotox: inactive; HT1080 IDH1KD tx: inconclusive; TGFb inhibitor: 11µM*; KB-3-1 tox: inactive; HT1080NT lethal: inconclusive; HepG2 viability: -35%

What do the screens show for `O=C(COC(=O)c1ccccc1N1C(=O)C2C3CCC(C3)C2C1=O)c1ccccc1` (centres undefined)?
KB-V1 cytotox: inactive; HT1080 IDH1KD tx: 8%; TGFb inhibitor: -3%; KB-3-1 tox: inactive; HT1080NT lethal: 18%; HepG2 viability: -12%

What do the screens show for `CCCCn1c(-c2csc3c2CCCC3)n[nH]c1=S`?
KB-V1 cytotox: 21µM*; HT1080 IDH1KD tx: -22%; TGFb inhibitor: 0%; KB-3-1 tox: inactive; HT1080NT lethal: -3%; HepG2 viability: -7%

What do the screens show for `CCCCCCCCCCCCCCCC[N+](C)(C)Cc1ccc(F)cc1`?
KB-V1 cytotox: inactive; HT1080 IDH1KD tx: -23%; TGFb inhibitor: inconclusive; KB-3-1 tox: inconclusive; HT1080NT lethal: 3%; HepG2 viability: -122%

What do the screens show for `Cc1ccc(-c2nnn3c2nc(NCC(C)c2ccccc2)c2ccccc23)cc1` (centres undefined)?
KB-V1 cytotox: inactive; TGFb inhibitor: -27%; KB-3-1 tox: inactive; HepG2 viability: -18%

Results for CCn1c(O)c(C=Nc2ccccc2)n(-c2ccccc2)c1=S ?
KB-V1 cytotox: inconclusive; HT1080 IDH1KD tx: inconclusive; TGFb inhibitor: -18%; KB-3-1 tox: 5.8µM*; HT1080NT lethal: -15%; HepG2 viability: -18%

Results for COc1ccccc1C=NNc1ccc([N+](=O)[O-])cn1 ?
KB-V1 cytotox: inactive; HT1080 IDH1KD tx: 6%; TGFb inhibitor: 26%; KB-3-1 tox: inactive; HT1080NT lethal: -1%; HepG2 viability: -3%

What do the screens show for `Cc1ccc(S(=O)(=O)c2c(N)n(-c3ccccc3)c3nc4ccccc4nc23)cc1`?
KB-V1 cytotox: inconclusive; HT1080 IDH1KD tx: 0%; TGFb inhibitor: -5%; KB-3-1 tox: inactive; HT1080NT lethal: 3%; HepG2 viability: -7%

What do the screens show for `Cc1cccn2cc(CSc3ccccc3N)nc12`?
KB-V1 cytotox: 13µM*; HT1080 IDH1KD tx: 2%; TGFb inhibitor: 6%; KB-3-1 tox: inactive; HT1080NT lethal: -3%; HepG2 viability: 2%

What do the screens show for `COc1ccccc1CNC(=O)c1cccn1-c1nnc(N2CCCC2)s1`?
KB-V1 cytotox: inactive; TGFb inhibitor: 0%; KB-3-1 tox: inactive; HepG2 viability: 8%

Results for COc1ccc(CCNC2CCC(c3ccccc3)CC2)cc1 (centres undefined) ?
KB-V1 cytotox: inactive; HT1080 IDH1KD tx: inconclusive; TGFb inhibitor: 8%; KB-3-1 tox: inactive; HT1080NT lethal: 18µM*; HepG2 viability: -18%

How did COc1ccc(S(=O)(=O)NCC2CCCO2)cc1NC(=O)c1ccccc1 (centres undefined) do in these assays?
KB-V1 cytotox: inactive; HT1080 IDH1KD tx: -1%; TGFb inhibitor: 7%; KB-3-1 tox: inactive; HT1080NT lethal: 9%; HepG2 viability: -3%

Results for Cc1ccc(CNC(=O)C2CCN(S(=O)(=O)c3cc(-c4noc(C)n4)ccc3C)CC2)cc1 ?
KB-V1 cytotox: inconclusive; TGFb inhibitor: inconclusive; KB-3-1 tox: inactive; HepG2 viability: -26%

How did COc1ccc(CN(C)C(=O)c2cccc(NC(=O)CC3SC(N4CCCCC4)=NC3=O)c2)c(OC)c1 (centres undefined) do in these assays?
KB-V1 cytotox: inactive; HT1080 IDH1KD tx: -27%; TGFb inhibitor: -28%; KB-3-1 tox: 16µM*; HT1080NT lethal: inconclusive; HepG2 viability: -13%

Results for COc1cccc(NC(=O)c2cc(Cl)nnc2Cl)c1 ?
KB-V1 cytotox: inactive; HT1080 IDH1KD tx: inconclusive; TGFb inhibitor: -11%; KB-3-1 tox: inconclusive; HT1080NT lethal: 12µM*; HepG2 viability: -30%

Results for Cc1ccc(NC(=O)/C=C/c2ccco2)nc1 ?
KB-V1 cytotox: 0.1µM*; HT1080 IDH1KD tx: 0.0058µM*; TGFb inhibitor: -12%; KB-3-1 tox: 0.16µM*; HT1080NT lethal: 0.046µM*; HepG2 viability: -3%

How did Cc1cccc(C(=O)Nc2nc3c(s2)CCCC3)c1 do in these assays?
TGFb inhibitor: inconclusive; HepG2 viability: -12%

What do the screens show for `N#C/C(=C\Nc1ccc2cn[nH]c2c1)c1nc(-c2ccc(Cl)cc2)cs1`?
KB-V1 cytotox: inconclusive; HT1080 IDH1KD tx: 15µM*; TGFb inhibitor: 14%; KB-3-1 tox: inconclusive; HT1080NT lethal: 18µM*; HepG2 viability: -21%

How did Cc1noc2ncnc(NCCc3ccccc3)c12 do in these assays?
KB-V1 cytotox: inactive; TGFb inhibitor: inconclusive; KB-3-1 tox: inconclusive; HepG2 viability: -1%

Results for CCOC(=O)Cn1c(=O)n(C2CCCCC2)c2nc(-c3c(F)cccc3Cl)nc(C(N)=O)c21 ?
KB-V1 cytotox: 18µM*; TGFb inhibitor: inconclusive; KB-3-1 tox: inconclusive; HepG2 viability: -45%

What do the screens show for `COc1ccc2[nH]cc(CCN=C(NC(=O)c3ccccc3F)Nc3nc(C)cc(C)n3)c2c1`?
KB-V1 cytotox: inconclusive; TGFb inhibitor: 30%; KB-3-1 tox: inconclusive; HepG2 viability: 0%

What do the screens show for `CC(C)C[C@H]1CN(CCCC[C@@H]2CNC(=O)C(=O)N2CC2CCCCC2)C(=O)C(=O)N1CCc1ccc(O)cc1`?
KB-V1 cytotox: inconclusive; HT1080 IDH1KD tx: 18%; KB-3-1 tox: inactive; HT1080NT lethal: 10%
